PubChem BioAssay (NCATS)
Results filed as inconclusive are left out. Unmarked numbers belong to inactive results. Activity calls are given as the source filed them. The call rests on the fitted dose curve; in most records, active means well fitted cell-killing curve with a large enough effect; inconclusive means small, poorly fitted or top-dose-only effect, or effect the other way; inactive means no such curve, though single readings can be large or run the other way.

Key:
[1] = Viability qHTS for spleen associated tyrosine kinase inhibitor (SYKi) naive MV4-11 cells (AID 1963823); further: nearly all actives have a fitted effect of over 40% in size
How it was run: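 Seeding of 500 SYKi-naive MV4-11 cells per well onto pre-dispensed compounds preceded a 72 hr incubation at 37 C. Luminescent CellTiter-Glo signal, read after 10 min at room temperature, reflected viable cells.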

[2] = Viability qHTS for spleen associated tyrosine kinase inhibitor (SYKi) drug resistant MV4-11 cells (AID 1963824); further: nearly all actives have a fitted effect of over 35% in size
How it was run: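 SYK inhibitor-resistant MV4-11 AML cells, 500 per well, added to predispensed compounds and incubated 72 hr at 37 C, 5% CO2. Viability measured by CellTiter-Glo luminescence after 10 min at room temperature.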
Potency means the concentration at half of the fitted maximal effect.

Compound	Potency [1]	Potency [2]	viability (% of control) [1]	viability, % of control [2]
CCC[C@@H]1C[C@@H](C(=O)N[C@@H]([C@H]2O[C@H](SC)[C@H](OP(=O)(O)O)[C@@H](O)[C@H]2O)[C@H](C)Cl)N(C)C1	inactive	inactive		
C=C1CC[C@@H]2[C@](C)(CO)[C@H](O)CC[C@@]2(C)[C@@H]1C/C=C1/C(=O)OCC1O (stereo partly specified)	2.91 µM (active)	3.26 µM (active)		
O=C(CCC1CCN(Cc2ccccc2)CC1)c1ccc2c(c1)NCCCC2	23.1 µM (active)	14.6 µM (active)		
O=C(COc1ccc(C(=O)c2ccccc2)cc1)NC1CCN(Cc2ccccc2)CC1	9.2 µM (active)	7.31 µM (active)		
CCCCN1CCCC[C@H]1C(=O)Nc1c(C)cccc1C	inactive	inactive		
COc1cc(/C=C/C(=O)O[C@H]2[C@H](O)[C@@H](CO)O[C@@]2(CO)O[C@H]2O[C@H](CO)[C@@H](O)[C@H](O)[C@H]2O)cc(OC)c1O	inactive	inactive		
COc1cc([C@H]2OC[C@@H]3[C@@H](c4ccc(O[C@@H]5O[C@H](CO)[C@@H](O)[C@H](O)[C@H]5O)c(OC)c4)OC[C@]23O)ccc1O	inactive	inactive		
CNC(=O)[C@H]1O[C@@H](n2cnc3c(NCc4ccc(N)c(I)c4)ncnc32)[C@H](O)[C@@H]1O			77.1% [at 9.25 µM]	80.4% [at 9.25 µM]
CC(C)(O)/C=C1/C(=O)C(C)(C)C(=O)C(C)(C)C1(O)O[C@@H]1O[C@H](COC(=O)c2cc(O)c(O)c(O)c2)[C@@H](O)[C@H](O)[C@H]1O (stereo partly specified)	inactive	inactive		
O=C(NCCO)c1cccc(-c2cc(Nc3ccc(OC(F)(F)F)cc3)ncn2)c1	6.51 µM (active)	5.8 µM (active)		
CC1CCCCN1CCCOC(=O)c1ccc(OC2CCCCC2)cc1 (stereo unspecified)	8.41 µM (active)	13.3 µM (active)		
COc1cc(/C=C/C(=O)O[C@@H]2O[C@H](CO)[C@@H](O)[C@H](O)[C@H]2O)ccc1O	inactive	inactive		
CC1(C)SC2C(NC(=O)[C@H](NC(=O)N3CCNC3=O)c3ccccc3)C(=O)N2C1C(=O)O (stereo partly specified)	inactive	inactive		
CCOC(=O)[C@@H](N)Cc1ccc(-c2cc(O[C@H](c3ccc(Cl)cc3-n3ccc(C)n3)C(F)(F)F)nc(N)n2)cc1	8.33 µM (active)	4.17 µM (active)		
C=C1C(=O)O[C@@H]2[C@H]1[C@H](O)C[C@]1(C)[C@@H](O)CC=C(C)[C@@H]21	9.2 µM (active)	4.11 µM (active)		
CC1(C)CCC[C@]2(C)[C@H]3CC(=O)O[C@]3(C)CC[C@@H]12	inactive	inactive		
CCN(CC)C(=O)c1ccc(Nc2nc(OCC3CCCCC3)c3[nH]cnc3n2)cc1	1.03 µM (active)	1.46 µM (active)		
CC(=O)[C@@H]1C[C@H](C(C)(C)O[C@@H]2O[C@H](CO)[C@@H](O)[C@H](O)[C@H]2O)CC[C@@]2(CO)OC(=O)C[C@@H]12	inactive	inactive		
OCC1=C[C@@H](O)[C@@H]2C=CO[C@@H](O[C@@H]3O[C@H](CO)[C@@H](O)[C@H](O)[C@H]3O)[C@H]12	inactive	inactive		
CC(C)(C)Nc1nc(Nc2ccc(C(N)=O)cc2)cc(N)c1C#N	1.64 µM (active)	2.31 µM (active)		
CC1CC(=O)[C@]2(O)C(C(=O)OCCc3ccc(O)c(O)c3)=CO[C@@H](O[C@@H]3O[C@H](CO)[C@@H](O)[C@H](O)[C@H]3O)[C@H]12 (stereo partly specified)	inactive	inactive		
CC1(C)CC[C@]2(C(=O)O[C@@H]3O[C@H](CO)[C@@H](O)[C@H](O)[C@H]3O)CC[C@]3(C)C(=CCC4[C@@]5(C)CC[C@H](OC6OC(C(=O)O)C(OC7OC(CO)C(O)C(O)C7O)C(O)C6O)C(C)(C)C5CC[C@]43C)C2C1 (stereo partly specified)			86.6% [at 9.25 µM]	91.6% [at 9.25 µM]
O=C(Nc1ccc(N2CCC(C(=O)N3CCOCC3)CC2)cc1)c1cnc(Oc2ccccc2)nc1	inactive	inactive		
CC(C)CC1(C(=O)OCc2ccc(O[C@@H]3O[C@H](CO)[C@@H](O)[C@H](O)[C@H]3O)cc2)CC(=O)OC(C(=O)O)CC(=O)OCC2OC(O1)C(OC(=O)/C=C/c1ccc(O)cc1)C(O)C2O (stereo partly specified)			90.4% [at 9.25 µM]	89.5% [at 9.25 µM]
CSCC[C@H](NC(=O)[C@H](CCSC)NC(=O)CNC(=O)[C@H](Cc1ccc(O)cc1)NC(=O)[C@H](Cc1ccccc1)NC(=O)[C@H](CCCN=C(N)N)NC(=O)[C@H](CC(=O)O)NC(=O)[C@@H]1CCCN1C(=O)[C@H](CC(=O)O)NC(=O)[C@@H]1CCCN1C(=O)[C@@H]1CCCN1C(=O)[C@@H](N)CC(=O)O)C(N)=O	inactive	inactive		
Cc1noc(C)c1-c1cc(O)cc(C(O)c2ccccc2)c1 (stereo unspecified)	1.46 µM (active)	1.46 µM (active)		
CC1(C)CC[C@]2(C(=O)O[C@@H]3O[C@H](CO[C@@H]4O[C@H](CO)[C@@H](O)[C@H](O)[C@H]4O[C@@H]4O[C@H](CO)[C@H](O)[C@H](O)[C@H]4O)[C@@H](O)[C@H](O[C@@H]4O[C@H](CO)[C@@H](O)[C@H](O)[C@H]4O)[C@H]3O)CC[C@]3(C)C(=CCC4[C@@]5(C)CC[C@H](O[C@@H]6OC[C@@H](O)[C@H](O)[C@H]6O)[C@@](C)(C(=O)O)C5CC[C@]43C)[C@@H]2C1 (stereo partly specified)			76.7% [at 9.25 µM]	74.7% [at 9.25 µM]

Compound	Potency [1]	Potency [2]	viability (% of control) [1]	viability, % of control [2]
CC(C)CCC[C@@H](C)[C@H]1CC[C@H]2[C@@H]3CC=C4C[C@@H](OC(=O)NCCN(C)C)CC[C@]4(C)[C@H]3CC[C@]12C	20.6 µM (active)	16.4 µM (active)		
COC(=O)c1c(CC=C(C)C)c(OC2OC(CO)C(O)C(O)C2O)c2ccccc2c1OC1OC(CO)C(O)C(O)C1O (stereo unspecified)	inactive	inactive		
CC(=O)CC(=O)Nc1ccc(Cl)c(C(F)(F)F)c1	9.2 µM (active)	14.6 µM (active)		
C=C(C)C(=O)O[C@H]1[C@H]2C(=C)C(=O)O[C@@H]2/C=C(\CO)CC/C=C(/C=O)[C@@H]1O	10.1 µM (active)	9.04 µM (active)		
CC(C)C(C(=O)N1CCCC1C(=O)O)N(C)C(=O)C(O)Cc1ccccc1 (stereo unspecified)	inactive	inactive		
CC(=O)O[C@H]1[C@H](OC(=O)C(C)C)[C@]2(C)OC3(CC[C@]2(C)[C@H]2CCC[C@]4(CO4)[C@]12C)COC(=O)C3 (stereo partly specified)	inactive	inactive		
CNc1nc(-c2ccc3c(N)n[nH]c3c2)cc(N2C[C@@H](C(=O)NC3CCCCC3)CC[C@H]2C)n1	5.25 µM (active)	5.9 µM (active)		
COc1cc(C)c(C(=O)O[C@H]2[C@@H](O)[C@H](n3ccc(=O)[nH]c3=O)O[C@@H]2CO)c(OC)c1	inactive	inactive		
COc1cc([C@H]2c3cc(O)c(OC)cc3C[C@@H](CO[C@@H]3O[C@H](CO)[C@@H](O)[C@H](O)[C@H]3O)[C@@H]2CO)ccc1O	inactive	inactive		
Cc1ccc(C(C)C)c(O[C@@H]2O[C@H](CO)[C@@H](O)[C@H](O)[C@H]2O)c1	inactive	inactive		
Nc1nc(NC2CC2)cc(-c2cccc(Cl)c2Cl)n1	10.3 µM (active)	7.31 µM (active)		
C=C1C(=O)OC2CC(C)=C(C(C)CCCO[C@@H]3O[C@H](CO)[C@@H](O)[C@H](O)[C@H]3O)C(O)C12 (stereo partly specified)	inactive	inactive		
CC1C2=CC(=O)OC2(O)CC2C1C(OC(=O)c1ccccc1)C(OC(=O)c1ccccc1)C1(O)C2(C)CCC(O)C1(C)C(=O)O (stereo unspecified)	inactive	inactive		
CC[C@]1(O)CC2CN(CCc3c([nH]c4ccccc34)[C@@](C(=O)OC)(c3cc4c(cc3OC)N(C=O)[C@H]3[C@@](O)(C(=O)OC)[C@H](OC(C)=O)[C@]5(CC)C=CCN6CC[C@]43[C@@H]65)C2)C1 (stereo partly specified)	0.0805 µM (active)	0.0508 µM (active)		
CC1(C)C(=O)CCC2(C)C1C(O)C=C1COC(=O)C12O (stereo unspecified)	inactive	inactive		
O=C(c1ccccc1)c1c(O)cc(O)cc1O[C@@H]1O[C@H](CO)[C@@H](O)[C@H](O)[C@H]1O	inactive	inactive		
Oc1ccc(CNc2ccccc2F)c2cccnc12	2.91 µM (active)	4.61 µM (active)		
COc1ccc(Cl)cc1[C@@]1(F)C(=O)Nc2cc(C(F)(F)F)ccc21	9.2 µM (active)	6.51 µM (active)		
CN1CCN(C2Cc3ccccc3Sc3ccc(Cl)cc32)CC1 (stereo unspecified)	3.35 µM (active)	3.35 µM (active)		
CN(C)CC(c1ccc(O)cc1)C1(O)CCCCC1 (stereo unspecified)	inactive	inactive		
CC/C=C/C(O)C(O)C1=C(C)C(=O)C2(O1)C(=O)NC(OC)(C(=O)c1ccccc1)C2O (stereo unspecified)	inactive	inactive		
N#CC(=C(/N)Sc1ccccc1N)/C(C#N)=C(/N)Sc1ccccc1N	10.3 µM (active)	7.31 µM (active)		
C[C@@H]1O[C@@H](OC2C(O[C@H]3[C@H](O[C@H]4CC[C@@]5(C)C(CC[C@]6(C)C5CC=C5C7CC(C)(C)CC(O)[C@]7(C)CC[C@]56C)C4(C)C)O[C@H](C(=O)O)[C@@H](O)[C@@H]3O)OC(CO)C(O)C2O)[C@H](O)[C@H](O)[C@H]1O (stereo partly specified)			84.2% [at 9.25 µM]	97.3% [at 9.25 µM]
CC(O)C(O)/C=C/C=C/C(=O)O[C@@H]1C=C(C(=O)O)[C@](O)(CO)[C@@]2(C)CCCC(C)(C)[C@H]12 (stereo partly specified)	inactive	inactive		
COC(=N)c1nc2ccc3ncnc(Nc4ccc(F)cc4Br)c3c2s1	1.46 µM (active)	0.82 µM (active)		
C[C@@H]1O[C@@H](O[C@@H]2[C@@H](O)[C@H](O[C@@H]3[C@@H](O)[C@@H](O)[C@H](O[C@H]4[C@H](OC(=O)[C@]56CCC(C)(C)C[C@H]5C5=CCC7[C@@]8(C)C[C@H](O)[C@H](O[C@@H]9O[C@H](C(=O)O)[C@@H](O)[C@H](O)[C@H]9O)[C@@](C)(CO)C8[C@H](O)C[C@@]7(C)[C@]5(C)C[C@H]6O)O[C@@H](CO)[C@@H]4O)O[C@H]3C)OC[C@H]2O)[C@H](O)[C@H](O)[C@H]1O (stereo partly specified)			90.8% [at 9.25 µM]	95.2% [at 9.25 µM]
